From PubChem BioAssay come the findings set out here.

Molecules are shown by their SMILES. The source made the active and inactive calls. No stated cut-off is given here; in the data, active means inhibition above about 33%; inactive means the rest.

The nature of the assay: compounds suppressing VP16-driven luciferase signal – cell-based, luminescence, high throughput, counter-screen for LRH-1 inverse agonist project (AID 651615). Particulars: Gal4-VP16 luciferase reporter cells, at 3.6 µM, active compounds read high. For orientation: A counterscreen serves to expose hits that act by an unwanted route or on another target.
As a reminder, the inhibition is the relative decrease from the control value, in per cent. Consider `N=c1ccn(CC(=O)c2ccc(-c3ccccc3)cc2)cc1`, for which the inhibition was 76.5% (active).
The value for `C(=NNc1ccc2ccccc2n1)c1ccccn1` was -44.1% (inactive); that for `CC(=NNC(=S)Nc1ccc(C)cc1)c1ccccn1` was 52.6% (active); that for `Cc1cc(-c2nnc(SCC(=O)Nc3ccccc3C(F)(F)F)o2)c(C)n1-c1ccccc1` was -38.7% (inactive).
Take `CCC(=O)NC(c1ccc(Cl)cc1Cl)c1ccc2cccnc2c1O` (stereo not given): the inhibition was 72.7% (active).
With `CCOc1ccc(C(=O)Nc2cnn(Cc3ccc(Cl)c(Cl)c3)c2)cc1`, the inhibition was 70.5% (active).
The value for `Cc1ccc(-n2c(-c3ccccc3)c[n+]3c2CCc2ccccc2-3)c(C)c1` was 91.7% (active).
The value for `CC1Cc2cc(-c3csc(NC(=O)Cc4cccs4)n3)ccc2N1S(C)(=O)=O` (stereo not given) was 69.9% (active); that for `Cc1ccc2nc(NC(=O)CSCC(=O)OCC(=O)c3ccccc3)sc2c1` was 32.6% (active).
For `O=c1[nH]cnc2c1nnn2C1OC(CO)C(O)C1O` (stereo not given), the inhibition was 27.1% (inactive).
In the case of `Cc1cccc(-n2c(N)c(-c3nc4ccccc4n3C)c3nc4ccccc4nc32)c1`, the inhibition was 1.82% (inactive).
Then `CN(C)c1ccc(/C=C/c2ccc3ccccc3[n+]2C)cc1`, with 70.9% (active); and `COc1ccc(C(=O)Nc2cnn(Cc3ccc(Cl)cc3)c2)cc1OC`, with 63.1% (active); and `CCOC(=O)c1cc2c(=Cc3ccc(N(C)C)cc3)c3ccccc3n2[n+]1C`, with 90.4% (active).
Then `COc1cc(C2c3cc4c(cc3C(OC3OC5COC(c6cccs6)OC5C(O)C3O)C3COC(=O)C23)OCO4)cc(OC)c1O` (stereo not given), with -36.1% (inactive).
On to `CCc1nc(N)nc(N)c1-c1ccc(N(C)Cc2ccccc2)c([N+](=O)[O-])c1`, for which the inhibition is 64.1% (active).
The value for `Cc1ccc(S(=O)(=O)Nc2ccccc2C(=O)Nc2nc(-c3ccc(F)cc3)cs2)cc1` was 72.4% (active); that for `COc1ccc(NC(=O)c2sc(=O)n(Cc3cccc(C(F)(F)F)c3)c2C)cc1OC` was 73.9% (active).
Then `CC#CC[N+](C)(C)CCCCCCCCCCCC`, with 63.5% (active); and `Cc1cccc2cc(-c3ccccc3)c(-c3ccccc3)c[n+]12`, with 81.7% (active); and `CCN(CC)c1ccc(/C=C/c2ccc3ccc(OC)cc3[n+]2CC)cc1`, with 84.1% (active).
As to `Cc1cc(/C=C2\Sc3ccccc3N2C)cc(C)[n+]1CC1CCCO1` (stereo not given), the inhibition is 89% (active).
On to `CC(C)CCCCCCCCCCCCC(=O)NCC(=O)NC1C(O)C(O)C(Nc2ncnc3nc[nH]c23)OC1C(O)CO` (stereo not given), for which the inhibition was 98.2% (active).
The value for `O=C1NC(=O)C(c2ccc(F)cc2)N1` (stereo not given) was 4.11% (inactive); that for `CCN(CC)c1ccc(/C=C/c2cccc[n+]2C)c(OC)c1` was 85.7% (active); that for `CCc1ccc(/C=C/c2c[nH]c3ccccc23)[n+](CC)c1` was 75.8% (active).
Then `NC(=O)c1cc([N+](=O)[O-])ccc1NCc1ccc(O)cc1`, with 66.9% (active); and `CCN(CC)CCCNc1nc2ccccc2c2[nH]c3ccc(OC)cc3c12`, with 71.7% (active); and `CC1=NN(c2nc3ccccc3[nH]2)C(=O)C1Cc1ccccc1` (stereo not given), with 83.6% (active).
Then `Nc1nc(N)c2c(ccc3c2ccn3Cc2cccc([N+](=O)[O-])c2)n1`, with 43.3% (active); and `CCN1/C(=C/c2ccc3cc(C)ccc3[n+]2CC)Sc2ccccc21`, with 82.7% (active); and `CC(C)(C)c1ccc(-c2cn(-c3ccc(Br)cc3)c3[n+]2CCCS3)cc1`, with 89.2% (active).
With `COc1ccc(C2=Nn3c([n+](C)c4ccccc43)SC2)cc1`, the inhibition was 78.7% (active).
With `CCOC(=O)C(C(C)=O)c1c(Br)c(O)c(O)c2c(C(=O)c3ccc(C)cc3)coc12` (stereo not given), the inhibition was 81.6% (active).
Turning to `N=c1c2c(n(Cc3ccc(F)cc3)c3c1CCC3)CCCC2`, the inhibition is 61.2% (active).
On to `Cc1nc(N)nc(N)c1/C=C/C(C)(C)c1ccc(Cl)cc1`, for which the inhibition was 28.6% (inactive).
Then `COCCn1c(C)cc(C(=O)COC(=O)c2ccccc2Br)c1C`, with 16.6% (inactive).
The value for `CC(=O)c1cccc(N=c2scc(-c3ccc(S(=O)(=O)N4CCOCC4)cc3)n2CCO)c1` was 61.1% (active); that for `CC(=NNC(=S)N1CC2CCC(CC2)C1)c1ccccn1` was 64.6% (active).
In the case of `O=C(N/N=C/c1ccc[nH]1)c1ccc(COc2cccc3cccnc23)cc1`, the inhibition is 88.4% (active).
